The record followed here is PubChem BioAssay (Tox21).

Structures are written as SMILES. “And” between values parts separate entries of the source, which are not always exact repeats. Equal values may be shown once. Inconclusive results are not listed. Where a structure was tested more than once in an assay, its records may differ in their call. The source made the active and inactive calls. Calls come from the whole dose curve; as a rule, active = well fitted curve in the direction sought with a large enough effect in the repeat runs; inconclusive = weak or mixed curves; inactive = no such curve, though single readings can be large; an effect the other way counts as inactive or inconclusive.

Test [1] is described as follows: A CellTox Green Cytotoxicity Assay to monitor cytotoxicity in HEK293 cells - 40 hour (AID 1224871). Note: nearly all actives have a fitted effect of over 45% in size. Note: potency is the fitted concentration of half-maximal effect. The conditions noted are these: CellTox Green fluorescence; series mostly up to 76.8 µM. In a few lines: (§1)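 Nonlytic real-time cytotoxicity: HEK293 + CellTox Green reagent plated, 5 h preincubation, pintool compound addition (23 nL in DMSO), 37 C for 40 h, fluorescence measured at successive time points.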

The nature of test [2]: qHTS RealTime-Glo MT Cell Viability Assay in HEK293 cells - 16 hour (AID 1224872). Note: nearly all actives have a fitted effect of over 50% in size. Note: potency is the fitted concentration of half-maximal effect. The conditions noted are these: RealTime-Glo luminescence; series mostly up to 76.8 µM. In a few lines:
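HEK293 cells were seeded at 600 cells/well together with NanoLuc luciferase and cell-permeant prosubstrate, preincubated 5 h at 37 C/5% CO2, then given compound in DMSO by pintool. Luminescence from viable-cell prosubstrate reduction was read repeatedly over 40 h.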
On the technique in general: qHTS replaces the single test concentration by a dilution series.

Test [3] is described as follows: qHTS RealTime-Glo MT Cell Viability Assay in HEK293 cells - 40 hour (AID 1224874). Note: nearly all actives have a fitted effect of over 50% in size. Note: potency is the fitted concentration of half-maximal effect. The conditions noted are these: RealTime-Glo luminescence; max response: stronger effect = lower value. In a few lines: (§2)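 Cells were seeded together with NanoLuc luciferase and a prosubstrate that viable cells reduce to a luciferase substrate. After a 5 h incubation at 37 C/5% CO2, compounds were added and luminescence was measured repeatedly during 40 h of treatment.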

Test [4] in a line: A CellTox Green Cytotoxicity Assay to monitor cytotoxicity in HEK293 cells - 24 hour (AID 1224875). Note: nearly all actives have a fitted effect of over 45% in size. Note: potency is the fitted concentration of half-maximal effect. The conditions noted are these: CellTox Green fluorescence; series mostly up to 76.8 µM. In a few lines:
as §1

Test [5] is described as follows: A CellTox Green Cytotoxicity Assay to monitor cytotoxicity in HepG2 cells - 16 hour (AID 1224876). Note: nearly all actives have a fitted effect of over 45% in size. Note: potency is the fitted concentration of half-maximal effect. Particulars: CellTox Green fluorescence; series mostly up to 76.8 µM. In a few lines: (§3)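 Read-out is fluorescence of a cyanine dye excluded from live cells that stains DNA of dead HepG2 cells, with signal proportional to cytotoxicity. Plates were read at 0, 8, 16, 24, 32 and 40 h after compound addition.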

The nature of test [6]: A CellTox Green Cytotoxicity Assay to monitor cytotoxicity in HepG2 cells - 24 hour (AID 1224878). Note: nearly all actives have a fitted effect of over 45% in size. Note: potency is the fitted concentration of half-maximal effect. Particulars: CellTox Green fluorescence; series mostly up to 76.8 µM. In short, it runs like this: as §3
A short description of test [7]: A CellTox Green Cytotoxicity Assay to monitor cytotoxicity in HepG2 cells - 40 hour (AID 1224879). Note: nearly all actives have a fitted effect of over 40% in size. Note: potency is the fitted concentration of half-maximal effect. The conditions noted are these: CellTox Green fluorescence; series mostly up to 76.8 µM. In short, it runs like this:
as §3

A short description of test [8]: qHTS RealTime-Glo MT Cell Viability Assay in HEK293 cells - 0 hour (AID 1224880). Note: nearly all actives have a fitted effect of over 45% in size. Note: potency is the fitted concentration of half-maximal effect. The conditions noted are these: RealTime-Glo luminescence; series mostly up to 76.8 µM. In a few lines:
as §2

The nature of test [9]: qHTS RealTime-Glo MT Cell Viability Assay in HepG2 cells - 32 hour (AID 1224877). Note: nearly all actives have a fitted effect of over 55% in size. Note: potency is the fitted concentration of half-maximal effect. Particulars: RealTime-Glo luminescence; series mostly up to 76.8 µM. In a few lines:
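HepG2 cells were seeded at 600 cells/well together with NanoLuc luciferase and a cell-permeant prosubstrate, preincubated 5 h at 37 C/5% CO2, then pin-dosed with compounds in DMSO. Nonlytic luminescence from viable cells was read at each time point.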

The nature of test [10]: qHTS RealTime-Glo MT Cell Viability Assay in HepG2 cells - 8 hour (AID 1224873). Note: nearly all actives have a fitted effect of over 55% in size. Particulars: RealTime-Glo luminescence; series mostly up to 76.8 µM. In short, it runs like this: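 Real-time viability: cells seeded at 600 per well together with NanoLuc and cell-permeant prosubstrate, compounds added after 5 h incubation. Luminescence tracked at 0, 8, 16, 24, 32 and 40 h of exposure.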
% is set by controls: 0 for no effect and ±100 for the full control effect.

Consider `O=C1C(Cl)=C(Cl)C(=O)c2ccccc21`, for which the Potency in test [1] is 3.9 µM (active) and 4.9 µM (active); in test [2], 6.19 µM (active) and 9.77 µM (active); in test [3] it was 5.51 µM (active) and 6.92 µM (active); in [4] it was 3.9 µM (active) and 6.92 µM (active); in test [5] it was 12.3 µM (active) and 4.9 µM (active); in test [6], 12.3 µM (active) and 3.89 µM (active). The Potency in test [7] is 17.4 µM (active) and 4.36 µM (active); in test [8], 5.51 µM (active).
On to `Nc1ccc2ccccc2c1`, for which the Potency result in test [1], in test [2], in test [4], in test [5], in test [7] and in test [8] was “inactive” in each case. Further, the max response in [3] was 5% (inactive).
Regarding `CCCCOCC1CO1` (centres undefined), the Potency entry in test [1] is “inactive and 19.5 µM (active)”; in test [5], “inactive and 43.6 µM (active)”; in test [6], “inactive and 38.9 µM (active)”; in test [7], “inactive and 43.6 µM (active)”. For the same molecule, the Potency result in test [2], in [9] and in test [8] was “inactive” throughout. Also, in test [3], the max response was 4.37% (inactive) and 7.91% (inactive).
`O=[N+]([O-])/N=C1\NCCN1Cc1ccc(Cl)nc1`: the Potency entry in [1], in test [2], in test [4], in test [5], in test [6] and in [7] was “inactive” throughout. Further, in test [8], the Potency result was “inactive”. Moreover, the max response in test [3] is 1.13% (inactive) and 0.238% (inactive).
Regarding `COC(=O)Nc1nc2ccccc2[nH]1`, the Potency result in test [1], in [2], in test [4], in test [5], in test [9] and in test [8] was “inactive” in each case. In addition, the Potency in test [7] was 5.49 µM (active) and 11 µM (active).
In the case of `C[C@]12CCC(=O)C=C1CC[C@@H]1[C@@H]2CC[C@@]2(C)[C@H]1CC[C@]2(C)O`, the Potency in test [1] was 49.4 µM (active) and inactive; in test [2] it was 19.7 µM (active); in test [3], 19.7 µM (active); in test [5] it was 22.1 µM (active) and inactive; in test [6] it was 35 µM (active); in test [7] it was 19.7 µM (active) and 23.9 µM (active). Further, the Potency result in [9] and in [8] was “inactive” in each case.
Consider `ClC(Cl)=C(Cl)C(Cl)=C(Cl)Cl`, for which the Potency result in test [1], in test [2], in test [4], in test [5], in test [9] and in [7] was “inactive” throughout. The Potency result in [8] was “inactive”. In [3], the max response was 3.65% (inactive) and 8.28% (inactive).
Regarding `CC1(C)Cc2cccc(O)c2O1`, the Potency entry in [1], in [2], in [4], in test [5], in [9] and in test [7] was “inactive” each time. In [8], the Potency entry is “inactive”. In addition, in [3], the max response is 1.32% (inactive) and -0.986% (inactive).
Take `CC(C)=CC1C(C(=O)OCN2C(=O)C3=C(CCCC3)C2=O)C1(C)C` (centres undefined): the Potency result in test [1], in test [2], in [4], in test [5], in test [9] and in test [7] was “inactive” throughout. In addition, the Potency result in test [8] is “inactive”. Moreover, the max response in test [3] was 2.99% (inactive).
As for `CCOP(=S)(OCC)OP(=S)(OCC)OCC`, the Potency entry in [1], in test [2], in test [4], in test [5], in test [7] and in test [8] was “inactive” each time. Also, in [3], the max response is 3.87% (inactive) and 10.7% (inactive).
With `C=CC(Cl)CCl` (centres undefined), the Potency result in test [1], in test [2], in [4], in test [5], in [7] and in test [8] was “inactive” throughout. Moreover, in [3], the max response was 19.1% (inactive) and 0.374% (inactive).
On to `CC(C)(c1ccccc1)c1ccc(O)c(C(C)(C)c2ccccc2)c1`, for which the Potency in test [1] was 24.3 µM (active) and 43.6 µM (active); in test [2] it was 21.7 µM (active) and 43.6 µM (active); in [3], 17.2 µM (active) and 43.6 µM (active); in [4], 43.2 µM (active) and 49 µM (active); in test [5], 48.5 µM (active) and 43.6 µM (active); in test [9], 49 µM (active). In test [7], the Potency was 54.4 µM (active) and 43.6 µM (active). In addition, the Potency result in test [8] is “inactive”.
As to `CCCCCCCC[N+](C)(CCCCCCCC)CCCCCCCC`, the Potency was 24.5 µM (active) and 27.6 µM (active) and 12.3 µM (active) in test [1]; 2.75 µM (active) and 1.1 µM (active) and 6.16 µM (active) in test [2]; 173 nM (active) and 138 nM (active) and 1.1 µM (active) in [3]; 21.8 µM (active) and 21.9 µM (active) and 9.77 µM (active) in test [4]; 15.5 µM (active) and 21.9 µM (active) and 17.4 µM (active) in [5]; 13.8 µM (active) and 19.5 µM (active) in [7]. In addition, the Potency result in test [8] is “inactive”.
Turning to `C[N+](C)(C)CC(=O)[O-]`, the Potency result in test [1], in test [2], in test [4], in [5], in test [6] and in test [7] was “inactive” each time. Also, the Potency entry in [8] is “inactive”. Also, the max response in [3] was 3.4% (inactive) and 10.8% (inactive).
Take `NN=C(N)N`: the Potency result in [1], in test [2], in test [4], in [5], in test [6] and in [7] was “inactive” each time. In addition, the Potency entry in [8] was “inactive”. The max response in test [3] was -2.73% (inactive) and -1.15% (inactive).
On to `O=C1Nc2ccc(Cl)cc2C(c2ccccc2)=NC1O` (centres undefined), for which the Potency entry in [1], in [10], in test [4], in test [5], in test [6] and in test [7] was “inactive” in each case. For the same molecule, the Potency result in test [8] is “inactive”. In test [3], the max response is -19.7% (inactive).
In the case of `CCOP(=S)(OCC)SCn1c(=O)oc2cc(Cl)ccc21`, the Potency entry in test [1], in [4], in test [5], in test [9], in [6] and in test [7] was “inactive” throughout. Moreover, the Potency result in test [8] is “inactive”. Also, the Potency in [2] was 26.3 µM (active) and 19.5 µM (active); in [3], 29.5 µM (active).
As to `CCCCCCCCCC(CC)c1ccc(S(=O)(=O)O)cc1` (centres undefined), the Potency result in test [2], in test [10], in [9] and in test [8] was “inactive” in each case. Also, the Potency in [3] was 44.1 µM (active); in test [5], 49 µM (active) and 16.9 µM (active) and 42 µM (active); in test [7], 21.3 µM (active) and 38.9 µM (active). In test [3], the max response was -25.5% (inactive) and -23.7% (inactive) and -24.7% (inactive).
In the case of `N#Cc1c(Cl)c(Cl)c(Cl)c(C#N)c1Cl`, the Potency in [1] was 6.79 µM (active) and 5.49 µM (active); in test [2], 3.4 µM (active) and 1.55 µM (active); in test [3], 1.7 µM (active) and 1.1 µM (active); in test [4], 12.1 µM (active) and 9.77 µM (active); in test [5], 24.1 µM (active) and 6.92 µM (active); in test [7] it was 19.1 µM (active) and 2.45 µM (active). Besides, in [8], the Potency entry was “inactive”.
Take `COP(=S)(OC)Oc1ccc(Sc2ccc(OP(=S)(OC)OC)cc2)cc1`: the Potency result in test [1], in test [2], in test [4], in test [5], in test [7] and in [8] was “inactive” throughout. The max response in test [3] is 5.12% (inactive).
